# Laboratory results taken from PubChem BioAssay (EPA / NIEHS).
# Inconclusive results are not listed. Activity calls are given as the source filed them. Rule for the calls, unless noted: active = hit-call score of the fitted dose curve at least 0.9, where 1 is the maximum; inactive = score below 0.9.
# Columns and labels:
# [1] = read-out: Monokine induced gamma interferon (MIG), CXCL9 (gene 4283); test: BSK_3C_MIG: BioMAP Diversity Plus: 3C Assay for Monokine induced gamma interferon (MIG) Biomarker Activity (AID 2283021); details: primary human endothelial cells (HUVEC); actives raise or lower the signal;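 for AC50: MIG protein level measured by immunoassay in the treated endothelial cultures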
# Method in brief: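 HUVEC primary endothelial cultures dosed with chemical; MIG quantified by ELISA at 24 h. Data fitted bidirectionally against DMSO control, with parallel SRB total-protein staining for cytotoxicity.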
# [2] = target: human Vitamin D Receptor (VDR), VDR (gene 7421) (UniProt P11473); test: ATG_VDR_TRANS: Attagene TRANS-FACTORIAL HepG2 Assay for human Vitamin D Receptor (VDR) (AID 2283022; active = hit-call score of the fitted dose curve at least 0.9, where 1 is the maximum)
# human Vitamin D Receptor (VDR), VDR (gene 7421), sequence (P11473 whole entry, looked up, the tested form may be a part): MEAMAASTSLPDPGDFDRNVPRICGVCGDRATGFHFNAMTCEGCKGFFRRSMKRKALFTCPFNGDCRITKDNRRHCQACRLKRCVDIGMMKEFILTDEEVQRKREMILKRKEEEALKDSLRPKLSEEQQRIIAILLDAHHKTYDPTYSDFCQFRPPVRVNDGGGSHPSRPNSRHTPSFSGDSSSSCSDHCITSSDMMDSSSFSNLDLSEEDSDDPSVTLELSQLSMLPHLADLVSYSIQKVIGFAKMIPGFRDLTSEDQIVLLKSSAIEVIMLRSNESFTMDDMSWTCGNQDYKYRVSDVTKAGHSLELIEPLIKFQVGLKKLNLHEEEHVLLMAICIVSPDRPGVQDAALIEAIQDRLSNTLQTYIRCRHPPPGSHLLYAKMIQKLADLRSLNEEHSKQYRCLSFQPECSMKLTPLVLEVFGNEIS
# Method in brief: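 Transactivation by an exogenous VDR-Gal4 chimera in transiently transfected HepG2 cells was measured as reporter transcript level 24 hours after chemical treatment. RT-PCR products were analysed by capillary electrophoresis and fitted in the positive direction relative to DMSO.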
# [3] = BSK_3C_SRB: Viability Assessment in the BioMAP Diversity Plus: 3C Assay (AID 2283023); details: primary human endothelial cells (HUVEC);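 note: fitted both ways against DMSO so a hit may be signal rise or drop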
# Method in brief: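 Cytotoxicity readout in parallel HUVEC 3C cultures: after 24 h compound exposure, cells fixed with 10% TCA, stained with 0.1% SRB and read at 560 nm. Gain or loss relative to DMSO fitted.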
# [4] = read-out: Matrix Metallopeptidase 1 (MMP1), MMP1 (gene 4312); test: BSK_BE3C_MMP1: BioMAP Diversity Plus: BE3C Assay for Matrix Metallopeptidase 1 (MMP1) Biomarker Activity (AID 2283024); details: primary human bronchial epithelial cells; actives raise or lower the signal
# Method in brief: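 Human primary bronchial epithelial cells (BE3C system) dosed for 24 h; MMP-1 quantified by ELISA. Bidirectional fit against DMSO; cytotoxicity tracked in parallel cultures by SRB total-protein staining.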
# [5] = BSK_3C_Vis: BioMAP Diversity Plus: 3C Assay for Morphology Visualization (AID 2283025); details: primary human endothelial cells (HUVEC);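 note: fitted both ways so gain or loss versus DMSO counts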;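 for AC50: light microscopy image of cell morphology used as background control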
# Method in brief: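 Human umbilical vein endothelial cell morphology was inspected by light microscopy 24 h after chemical dosing; scored bidirectionally relative to DMSO.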
# [6] = read-out: Pselectin, SELP (gene 6403); test: BSK_4H_Pselectin: BioMAP Diversity Plus: 4H Assay for Pselectin Biomarker Activity (AID 2283026); details: primary human endothelial cells (HUVEC); actives raise or lower the signal
# Method in brief: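 Primary human umbilical vein endothelial cells were treated 24 h, and cell-surface P-selectin was then quantified by ELISA. Bidirectional fit versus DMSO; cytotoxicity checked in parallel cultures by SRB total-protein staining.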
# [7] = BSK_4H_SRB: Viability Assessment in the BioMAP Diversity Plus: 4H Assay (AID 2283027); details: primary human endothelial cells (HUVEC);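 note: cells exposed to compound for 24 h before staining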;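 for AC50: curves fitted both ways versus DMSO so AC50 may be loss or gain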
# Method in brief: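 Human umbilical vein endothelial cells, 24 h after chemical dosing; total protein measured by 0.1% sulforhodamine B staining after 10% TCA fixation, read at 560 nm. Bidirectional fitting against DMSO.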
# [8] = BSK_BE3C_SRB: Viability Assessment in the BioMAP Diversity Plus: BE3C Assay (AID 2283028); details: primary human bronchial epithelial cells;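 for AC50: fitted both ways so AC50 may mark signal gain or loss versus DMSO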
# Method in brief: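 Cytotoxicity read-out: SRB (0.1%) staining of TCA-fixed (10%) human lung bronchial epithelial cells, absorbance 560 nm, 24 h post-dosing. Curves fitted both directions relative to DMSO.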
# [9] = read-out: Thrombomodulin, THBD (gene 7056); test: BSK_3C_Thrombomodulin: BioMAP Diversity Plus: 3C Assay for Thrombomodulin Biomarker Activity (AID 2283029); details: primary human endothelial cells (HUVEC); actives raise or lower the signal
# Method in brief: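 Human umbilical vein endothelial cells were exposed to chemicals for 24 h; cell-surface thrombomodulin quantified by ELISA, with bidirectional fitting against DMSO baseline.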
# [10] = read-out: Urokinase-type plasminogen activator receptor (uPAR), PLAUR (gene 5329); test: BSK_4H_uPAR: BioMAP Diversity Plus: 4H Assay for Urokinase-type plasminogen activator receptor (uPAR) Biomarker Activity (AID 2283030); details: primary human endothelial cells (HUVEC); actives raise or lower the signal
# Method in brief: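 uPAR level read by ELISA on HUVEC cultures (BioMAP 4H) 24 h post-dosing, analyzed for gain or loss relative to DMSO. Parallel SRB staining assessed overt cytotoxicity.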
# [11] = read-out: Vascular endothelial growth factor receptor 2 (Homo sapiens) (UniProt P35968); test: BSK_4H_VEGFRII: BioMAP Diversity Plus: 4H Assay for Vascular endothelial growth factor receptor 2 (VEGFR2) Biomarker Activity (AID 2283031); details: primary human endothelial cells (HUVEC); actives raise or lower the signal;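 for AC50: cell-surface VEGFR2 protein level quantified by ELISA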
# Method in brief: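 Measured by ELISA after 24 h of compound treatment: VEGFR2 on primary human umbilical vein endothelial cells, fitted in both directions relative to DMSO. Parallel cultures received SRB staining (560 nm) for overt cytotoxicity.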
# [12] = read-out: Human Leukocyte Antigen - DR isotype (HLADR), HLA-DRA (gene 3122); test: BSK_BE3C_HLADR: BioMAP Diversity Plus: BE3C Assay for Human Leukocyte Antigen - DR isotype (HLADR) Biomarker Activity (AID 2283032); details: primary human bronchial epithelial cells; actives raise or lower the signal
# Method in brief: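 Human primary bronchial epithelial cells (BE3C system) exposed to compound for 24 hours; cell-surface HLA-DR measured by ELISA, fitted bidirectionally relative to DMSO. Total protein by SRB in parallel cultures tracked cytotoxicity.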
# [13] = read-out: Vascular cell adhesion molecule 1 (VCAM1), VCAM1 (gene 7412); test: BSK_4H_VCAM1: BioMAP Diversity Plus: 4H Assay for Vascular cell adhesion molecule 1 (VCAM1) Biomarker Activity (AID 2283033); details: primary human endothelial cells (HUVEC); actives raise or lower the signal
# Method in brief: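 Primary human umbilical vein endothelial cells, 4H stimulation system, treated for 24 h; cell-surface VCAM-1 quantified by ELISA. Bidirectional fitting against DMSO; cytotoxicity tracked by SRB total-protein staining in parallel cultures.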
# [14] = read-out: Interferon-gamma inducible Protein 10 (IP10), CXCL10 (gene 3627); test: BSK_BE3C_IP10: BioMAP Diversity Plus: BE3C Assay for Interferon-gamma inducible Protein 10 (IP10) Biomarker Activity (AID 2283034); details: primary human bronchial epithelial cells; actives raise or lower the signal
# Method in brief: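 Primary human bronchial epithelial cells, with IP-10 measured by ELISA 24 hours after chemical dosing. Bidirectional fit against DMSO; cytotoxicity checked by SRB total protein staining in parallel cultures.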
# [15] = read-out: Monokine induced gamma interferon (MIG), CXCL9 (gene 4283); test: BSK_BE3C_MIG: BioMAP Diversity Plus: BE3C Assay for Monokine induced gamma interferon (MIG) Biomarker Activity (AID 2283035); details: primary human bronchial epithelial cells; actives raise or lower the signal;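 for outcome: MIG protein measured by ELISA in BE3C cultures after 24 h of dosing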
# Method in brief: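 Primary human bronchial epithelial cells treated for 24 h; MIG levels measured by ELISA, fitted bidirectionally versus DMSO. Parallel SRB total-protein staining assessed cytotoxicity.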
# [16] = read-out: Plasminogen activator inhibitor-1 (PAI1), SERPINE1 (gene 5054); test: BSK_BE3C_PAI1: BioMAP Diversity Plus: BE3C Assay for Plasminogen activator inhibitor-1 (PAI1) Biomarker Activity (AID 2283037); details: primary human bronchial epithelial cells; actives raise or lower the signal
# Method in brief: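 Primary human bronchial epithelial cells (BE3C system) exposed 24 h; PAI-1 quantified by ELISA. Parallel sulforhodamine B staining of total protein flags cytotoxicity. Bidirectional fit versus DMSO.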
# [17] = read-out: urokinase plasminogen activator (uPA), PLAU (gene 5328); test: BSK_BE3C_uPA: BioMAP Diversity Plus: BE3C Assay for urokinase plasminogen activator (uPA) Biomarker Activity (AID 2283038); details: primary human bronchial epithelial cells; actives raise or lower the signal;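 for outcome: uPA protein level quantified by ELISA in cell cultures; uPA read one day after compound addition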
# Method in brief: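 ELISA for uPA on human primary bronchial epithelial cultures 24 h post-treatment, gain or loss against DMSO. Parallel SRB staining (0.1% after 10% TCA fixation, 560 nm) assessed overt cytotoxicity.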
# [18] = read-out: Urokinase-type plasminogen activator receptor (uPAR), PLAUR (gene 5329); test: BSK_BE3C_uPAR: BioMAP Diversity Plus: BE3C Assay for Urokinase-type plasminogen activator receptor (uPAR) Biomarker Activity (AID 2283039); details: primary human bronchial epithelial cells; actives raise or lower the signal;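 for outcome: cells exposed to compound for one day before measurement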
# Method in brief: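 Primary human bronchial epithelial cells dosed for 24 h; uPAR quantified by ELISA with bidirectional fitting against DMSO. Overt cytotoxicity assessed in parallel cultures by SRB total-protein staining (0.1% SRB, 560 nm).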
# [19] = read-out: Interleukin-6 (IL6), IL6 (gene 3569); test: BSK_CASM3C_IL6: BioMAP Diversity Plus: CASM3C Assay for Interleukin-6 (IL6) Biomarker Activity for (AID 2283040); details: primary human coronary artery smooth muscle cells; actives raise or lower the signal
# [20] = read-out: Transforming growth factor beta 1 (TGFb1), TGFB1 (gene 7040); test: BSK_BE3C_TGFb1: BioMAP Diversity Plus: BE3C Assay for Transforming growth factor beta 1 (TGFb1) Biomarker Activity (AID 2283036); details: primary human bronchial epithelial cells; actives raise or lower the signal
# Method in brief: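 Primary human bronchial epithelial cells dosed with chemical; TGF-b1 measured by ELISA 24 h after dosing. Bidirectional curve fitting against DMSO negative control; SRB total-protein staining in parallel cultures gauged cytotoxicity.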
structure (smiles),measurement,setting,value
ClC1=C(Cl)[C@]2(Cl)[C@H]3[C@H]([C@@H]4C=C[C@H]3C4)[C@@]1(Cl)C2(Cl)Cl,AC50,[1],37.3 µM (active)
same,outcome,[2],inactive
same,AC50,[3],26 µM (active)
same,AC50,[4],20 µM (active)
same,outcome,[5],inactive
same,AC50,[6],24.1 µM (active)
same,AC50,[7],33.3 µM (active)
same,outcome,[8],inactive
same,outcome,[9],inactive
same,AC50,[10],32.3 µM (active)
same,AC50,[11],29.4 µM (active)
same,outcome,[12],inactive
same,AC50,[13],33.9 µM (active)
same,AC50,[14],30.3 µM (active)
same,outcome,[15],inactive
same,AC50,[16],34 µM (active)
same,outcome,[17],inactive
same,outcome,[18],inactive
same,outcome,[19],inactive
c1ccc2c(c1)-c1cccc3cccc-2c13,outcome,[1],inactive
same,outcome,[2],inactive
same,outcome,[3],inactive
same,outcome,[4],inactive
same,outcome,[5],inactive
same,outcome,[6],inactive
same,outcome,[7],inactive
same,outcome,[8],inactive
same,outcome,[9],inactive
same,outcome,[10],inactive
same,outcome,[12],inactive
same,outcome,[13],inactive
same,outcome,[14],inactive
same,outcome,[15],inactive
same,outcome,[16],inactive
same,outcome,[17],inactive
same,outcome,[18],inactive
same,outcome,[19],inactive
Cc1ccc(N=C=O)cc1N=C=O,outcome,[1],inactive
same,outcome,[2],inactive
same,outcome,[3],inactive
same,outcome,[4],inactive
same,outcome,[5],inactive
same,outcome,[6],inactive
same,outcome,[7],inactive
same,outcome,[8],inactive
same,outcome,[9],inactive
same,outcome,[10],inactive
same,outcome,[11],inactive
same,outcome,[12],inactive
same,outcome,[13],inactive
same,AC50,[14],20 µM (active)
same,outcome,[15],inactive
same,outcome,[16],inactive
same,outcome,[17],inactive
same,outcome,[18],inactive
same,outcome,[19],inactive
[Cl-].[Cl-].[Hg+2],AC50,[1],30.9 µM (active)
same,outcome,[2],inactive
same,AC50,[3],30.3 µM (active)
same,AC50,[4],31.4 µM (active)
same,AC50,[5],37.5 µM (active)
same,AC50,[6],33 µM (active)
same,AC50,[7],20 µM (active)
same,AC50,[8],34.7 µM (active)
same,outcome,[9],inactive
same,AC50,[10],30 µM (active)
same,outcome,[11],inactive
same,AC50,[12],30.2 µM (active)
same,AC50,[13],29.7 µM (active)
same,AC50,[14],34.9 µM (active)
same,AC50,[15],36.5 µM (active)
same,AC50,[16],30.9 µM (active)
same,AC50,[17],31.6 µM (active)
same,AC50,[18],31.5 µM (active)
same,AC50,[19],31.9 µM (active)
CCOC(=O)[C@]1(c2ccccc2)Oc2ccccc2[C@@H]1N,outcome,[1],inactive
same,outcome,[2],inactive
same,AC50,[3],24.7 µM (active)
same,outcome,[4],inactive
same,AC50,[5],39 µM (active)
same,outcome,[6],inactive
same,outcome,[7],inactive
same,outcome,[8],inactive
same,outcome,[9],inactive
same,AC50,[10],10.3 µM (active)
same,outcome,[11],inactive
same,AC50,[12],20 µM (active)
same,AC50,[13],7.44 µM (active)
same,outcome,[14],inactive
same,outcome,[15],inactive
same,outcome,[16],inactive
same,outcome,[17],inactive
same,outcome,[18],inactive
same,outcome,[19],inactive
O=C(Oc1ccc(Br)cc1)N1CCN2CCC1CC2,outcome,[1],inactive
same,outcome,[3],inactive
same,outcome,[4],inactive
same,outcome,[5],inactive
same,outcome,[6],inactive
same,outcome,[7],inactive
same,outcome,[8],inactive
same,outcome,[9],inactive
same,outcome,[10],inactive
same,outcome,[11],inactive
same,outcome,[12],inactive
same,outcome,[13],inactive
same,outcome,[14],inactive
same,outcome,[15],inactive
same,outcome,[20],inactive
same,outcome,[16],inactive
same,outcome,[17],inactive
same,outcome,[18],inactive
same,outcome,[19],inactive
CS(=O)(=O)NC(=O)c1cc(Oc2ccc(C(F)(F)F)cc2Cl)ccc1[N+](=O)[O-],outcome,[1],inactive
same,outcome,[2],inactive
same,outcome,[3],inactive
same,outcome,[4],inactive
same,outcome,[5],inactive
same,outcome,[6],inactive
same,outcome,[7],inactive
same,outcome,[8],inactive
same,outcome,[9],inactive
same,outcome,[10],inactive
same,outcome,[11],inactive
same,outcome,[12],inactive
same,outcome,[13],inactive
same,outcome,[14],inactive
same,outcome,[15],inactive
same,outcome,[16],inactive
same,outcome,[17],inactive
same,outcome,[18],inactive
same,outcome,[19],inactive
